# From PMC7862700, “An all-to-all approach to the identification of sequence-specific readers for epigenetic DNA modifications on cytosine”
# Columns and labels:
# Experiment in all cases: DAPPL (digital affinity profiling via proximity ligation, sequencing); 10 mM Tris-HCl pH 7.5, 50 mM NaCl, 1 mM DTT, 4% glycerol, room temperature, 30 min; GST-TFs on glutathione beads, 16-mer random dsDNA library, 0.1% formaldehyde crosslink after washing; high values mean tight binding
# FLI1 = target: T1, FLI1 (Homo sapiens, UniProt Q01543 1-452); details: protein: recombinant; tags: N-terminal GST; dsDNA, one strand shown
# T1 sequence: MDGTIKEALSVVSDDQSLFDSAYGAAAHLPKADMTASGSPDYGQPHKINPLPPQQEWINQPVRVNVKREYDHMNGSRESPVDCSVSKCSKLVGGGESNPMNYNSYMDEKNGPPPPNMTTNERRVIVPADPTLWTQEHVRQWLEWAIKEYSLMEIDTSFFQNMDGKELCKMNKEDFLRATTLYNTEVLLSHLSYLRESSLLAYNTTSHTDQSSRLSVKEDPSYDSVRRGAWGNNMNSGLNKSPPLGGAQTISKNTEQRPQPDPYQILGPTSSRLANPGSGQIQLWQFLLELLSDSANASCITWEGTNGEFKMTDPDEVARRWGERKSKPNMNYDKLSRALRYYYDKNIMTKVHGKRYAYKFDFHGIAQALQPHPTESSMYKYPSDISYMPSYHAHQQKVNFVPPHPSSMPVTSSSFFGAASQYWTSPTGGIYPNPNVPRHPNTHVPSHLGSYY
# How it was run: (§1)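 Each value of binding signal is a hexamer's read frequency for a factor divided by the same hexamer's frequency in the tag-only sample. Barcoded, bead-captured GST fusions of human transcription factors made in yeast were pooled with that sample and incubated with 200 nmole of a random double-stranded 16-mer DNA library in Tris/NaCl/DTT/glycerol buffer at room temperature for 30 min. Washing, 0.1% formaldehyde crosslinking, proximity ligation, PCR and Illumina NextSeq500 sequencing followed.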
# ELK1 = target: T2, ELK1 (Homo sapiens, UniProt P19419 1-428); details: protein: recombinant; tags: N-terminal GST; dsDNA, one strand shown
# T2 sequence: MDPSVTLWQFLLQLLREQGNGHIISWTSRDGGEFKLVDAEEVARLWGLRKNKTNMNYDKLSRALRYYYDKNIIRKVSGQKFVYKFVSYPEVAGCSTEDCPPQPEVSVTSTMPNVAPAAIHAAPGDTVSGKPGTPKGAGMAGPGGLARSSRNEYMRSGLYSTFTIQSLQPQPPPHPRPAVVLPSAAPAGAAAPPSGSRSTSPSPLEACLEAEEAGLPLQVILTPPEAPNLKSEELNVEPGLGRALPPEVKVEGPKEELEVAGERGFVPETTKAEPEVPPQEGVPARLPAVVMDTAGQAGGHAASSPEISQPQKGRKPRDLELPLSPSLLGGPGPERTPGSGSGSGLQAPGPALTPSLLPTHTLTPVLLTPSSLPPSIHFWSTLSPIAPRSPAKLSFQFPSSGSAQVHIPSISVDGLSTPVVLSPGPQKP
# How it was run: as §1
# GABPA = target: T3, GABPA (Homo sapiens, UniProt Q06546 1-454); details: protein: recombinant; tags: N-terminal GST; dsDNA, one strand shown
# T3 sequence: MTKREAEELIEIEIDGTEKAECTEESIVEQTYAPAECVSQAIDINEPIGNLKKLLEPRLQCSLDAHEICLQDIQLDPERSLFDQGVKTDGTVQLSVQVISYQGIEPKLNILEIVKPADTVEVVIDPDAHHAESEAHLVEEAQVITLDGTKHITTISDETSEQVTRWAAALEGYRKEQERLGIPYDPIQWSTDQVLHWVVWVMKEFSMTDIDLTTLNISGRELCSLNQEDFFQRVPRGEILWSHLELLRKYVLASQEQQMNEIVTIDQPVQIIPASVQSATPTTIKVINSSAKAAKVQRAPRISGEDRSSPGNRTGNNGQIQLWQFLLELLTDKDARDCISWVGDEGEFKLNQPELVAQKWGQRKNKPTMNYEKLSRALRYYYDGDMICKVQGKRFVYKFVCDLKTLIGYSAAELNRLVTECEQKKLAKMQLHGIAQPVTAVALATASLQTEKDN
# How it was run: as §1
# ERG = target: T4, ERG (Homo sapiens, UniProt P11308 1-479); details: protein: recombinant; tags: N-terminal GST; dsDNA, one strand shown
# T4 sequence: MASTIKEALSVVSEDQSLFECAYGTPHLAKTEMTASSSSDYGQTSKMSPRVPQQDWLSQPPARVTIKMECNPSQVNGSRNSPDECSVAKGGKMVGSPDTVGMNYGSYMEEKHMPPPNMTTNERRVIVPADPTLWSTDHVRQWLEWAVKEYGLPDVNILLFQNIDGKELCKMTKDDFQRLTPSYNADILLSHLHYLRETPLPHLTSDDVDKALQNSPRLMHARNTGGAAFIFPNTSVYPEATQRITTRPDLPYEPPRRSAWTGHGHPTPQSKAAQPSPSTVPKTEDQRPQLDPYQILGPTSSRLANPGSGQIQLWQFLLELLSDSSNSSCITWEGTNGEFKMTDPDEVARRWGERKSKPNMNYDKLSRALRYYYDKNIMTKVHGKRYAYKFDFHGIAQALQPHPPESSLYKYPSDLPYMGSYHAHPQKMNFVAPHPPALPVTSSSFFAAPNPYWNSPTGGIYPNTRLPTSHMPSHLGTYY
# How it was run: as §1
# ELF1 = ELF1 (Homo sapiens, UniProt P32519 1-619); details: protein: recombinant; tags: N-terminal GST; dsDNA, one strand shown
# How it was run: as §1
# EHF = target: T5, EHF (Homo sapiens, UniProt Q9NZC4 1-300); details: protein: recombinant; tags: N-terminal GST; dsDNA, one strand shown
# T5 sequence: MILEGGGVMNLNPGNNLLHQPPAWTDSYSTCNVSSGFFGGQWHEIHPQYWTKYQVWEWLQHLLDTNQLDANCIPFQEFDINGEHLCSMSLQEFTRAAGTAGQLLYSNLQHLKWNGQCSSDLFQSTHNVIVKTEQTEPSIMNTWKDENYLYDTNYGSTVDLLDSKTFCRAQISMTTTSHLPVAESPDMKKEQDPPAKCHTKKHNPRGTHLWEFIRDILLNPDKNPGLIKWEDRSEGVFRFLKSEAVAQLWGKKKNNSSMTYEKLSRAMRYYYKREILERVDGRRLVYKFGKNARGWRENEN
# How it was run: as §1
# SPI1 = SPI1 (Homo sapiens, UniProt P17947 1-270); details: protein: recombinant; tags: N-terminal GST; dsDNA, one strand shown
# How it was run: as §1
# SPIB = SPIB (Homo sapiens, UniProt Q01892 1-262); details: protein: recombinant; tags: N-terminal GST; dsDNA, one strand shown
# How it was run: as §1
# ELK3 = target: T6, ELK3 (Homo sapiens, UniProt P41970 1-407); details: protein: recombinant; tags: N-terminal GST; dsDNA, one strand shown
# T6 sequence: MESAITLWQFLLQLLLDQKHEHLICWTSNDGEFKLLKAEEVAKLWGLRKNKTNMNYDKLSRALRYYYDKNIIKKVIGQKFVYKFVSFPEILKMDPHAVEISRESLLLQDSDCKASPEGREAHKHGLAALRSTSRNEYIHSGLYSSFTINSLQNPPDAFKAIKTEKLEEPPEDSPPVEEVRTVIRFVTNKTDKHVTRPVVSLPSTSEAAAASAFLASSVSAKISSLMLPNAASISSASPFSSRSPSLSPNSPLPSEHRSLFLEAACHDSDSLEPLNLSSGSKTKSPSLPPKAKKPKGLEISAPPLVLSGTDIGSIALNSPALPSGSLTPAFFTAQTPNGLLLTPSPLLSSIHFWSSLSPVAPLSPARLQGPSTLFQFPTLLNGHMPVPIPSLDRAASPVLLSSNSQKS
# How it was run: as §1
# FEV = target: T7, FEV (Homo sapiens, UniProt Q99581 1-238); details: protein: recombinant; tags: N-terminal GST; dsDNA, one strand shown
# T7 sequence: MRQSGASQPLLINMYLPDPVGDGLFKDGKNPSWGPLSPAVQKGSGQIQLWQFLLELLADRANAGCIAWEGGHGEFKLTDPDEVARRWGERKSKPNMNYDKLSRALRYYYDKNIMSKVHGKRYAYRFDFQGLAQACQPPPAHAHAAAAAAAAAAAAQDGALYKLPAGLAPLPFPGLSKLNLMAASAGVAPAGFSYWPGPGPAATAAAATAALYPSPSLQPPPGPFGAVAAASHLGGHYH
# How it was run: as §1
# ETV5 = ETV5 (Homo sapiens, UniProt P41161 1-510); details: protein: recombinant; tags: N-terminal GST; dsDNA, one strand shown
# How it was run: as §1
# HSF1 = HSF1 (Homo sapiens, UniProt Q00613 1-529); details: protein: recombinant; tags: N-terminal GST; chain copies: 3; dsDNA, one strand shown
# How it was run: as §1
# SPIC = target: T8, SPIC (Homo sapiens, UniProt Q8N5J4 1-248); details: protein: recombinant; tags: N-terminal GST; dsDNA, one strand shown
# T8 sequence: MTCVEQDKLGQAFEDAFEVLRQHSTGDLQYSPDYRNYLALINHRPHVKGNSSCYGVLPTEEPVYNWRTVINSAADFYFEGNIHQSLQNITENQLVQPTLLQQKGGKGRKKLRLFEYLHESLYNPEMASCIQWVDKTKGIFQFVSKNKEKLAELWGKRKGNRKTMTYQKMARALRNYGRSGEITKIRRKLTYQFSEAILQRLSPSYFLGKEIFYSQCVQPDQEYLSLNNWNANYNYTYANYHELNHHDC
# How it was run: as §1
# ELF4 = ELF4 (Homo sapiens, UniProt Q99607 1-663); details: protein: recombinant; tags: N-terminal GST; dsDNA, one strand shown
# How it was run: as §1
# ELK4 = target: T9, ELK4 (Homo sapiens, UniProt P28324-2 1-405); details: protein: recombinant; tags: N-terminal GST; dsDNA, one strand shown
# T9 sequence: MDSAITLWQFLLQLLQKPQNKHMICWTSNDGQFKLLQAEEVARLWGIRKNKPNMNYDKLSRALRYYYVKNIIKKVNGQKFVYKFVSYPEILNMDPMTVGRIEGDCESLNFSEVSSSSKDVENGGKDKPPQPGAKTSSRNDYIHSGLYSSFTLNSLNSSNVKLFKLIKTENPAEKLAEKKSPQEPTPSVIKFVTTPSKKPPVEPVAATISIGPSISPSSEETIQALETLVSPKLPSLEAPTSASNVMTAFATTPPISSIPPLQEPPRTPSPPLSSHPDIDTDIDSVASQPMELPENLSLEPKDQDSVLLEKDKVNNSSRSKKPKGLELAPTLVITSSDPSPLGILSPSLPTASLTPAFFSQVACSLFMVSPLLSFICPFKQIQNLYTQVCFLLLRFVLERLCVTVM
# How it was run: as §1
# ETV2 = target: T10, ETV2 (Homo sapiens, UniProt O00321 1-342); details: protein: recombinant; tags: N-terminal GST; dsDNA, one strand shown
# T10 sequence: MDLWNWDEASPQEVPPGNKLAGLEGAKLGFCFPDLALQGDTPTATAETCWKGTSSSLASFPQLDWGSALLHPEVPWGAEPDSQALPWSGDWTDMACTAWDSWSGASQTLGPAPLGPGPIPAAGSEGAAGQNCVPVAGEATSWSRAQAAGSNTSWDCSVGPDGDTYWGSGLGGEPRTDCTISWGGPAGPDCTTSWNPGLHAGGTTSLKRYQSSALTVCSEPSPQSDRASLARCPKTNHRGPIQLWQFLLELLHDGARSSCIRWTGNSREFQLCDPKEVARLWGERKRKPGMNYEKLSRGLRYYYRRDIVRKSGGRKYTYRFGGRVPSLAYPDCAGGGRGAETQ
# How it was run: as §1
# ELF3 = target: T11, ELF3 (Homo sapiens, UniProt P78545 1-371); details: protein: recombinant; tags: N-terminal GST; dsDNA, one strand shown
# T11 sequence: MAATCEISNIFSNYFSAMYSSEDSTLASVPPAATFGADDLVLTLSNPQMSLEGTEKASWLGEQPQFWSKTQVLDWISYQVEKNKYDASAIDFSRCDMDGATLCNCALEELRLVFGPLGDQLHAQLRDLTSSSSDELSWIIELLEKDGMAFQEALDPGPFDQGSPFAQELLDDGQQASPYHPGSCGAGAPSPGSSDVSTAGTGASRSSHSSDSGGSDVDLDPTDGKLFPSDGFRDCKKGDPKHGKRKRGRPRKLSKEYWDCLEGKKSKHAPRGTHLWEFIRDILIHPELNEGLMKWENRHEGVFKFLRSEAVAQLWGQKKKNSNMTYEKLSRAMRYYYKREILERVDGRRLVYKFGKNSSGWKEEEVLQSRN
# How it was run: as §1
# CRX = CRX (Homo sapiens, UniProt O43186 1-299); details: protein: recombinant; tags: N-terminal GST; dsDNA, one strand shown
# How it was run: as §1
# ETV1 = ETV1 (Homo sapiens, UniProt P50549 1-477); details: protein: recombinant; tags: N-terminal GST; dsDNA, one strand shown
# How it was run: as §1
# Sequence of ETV1 (P50549 whole entry): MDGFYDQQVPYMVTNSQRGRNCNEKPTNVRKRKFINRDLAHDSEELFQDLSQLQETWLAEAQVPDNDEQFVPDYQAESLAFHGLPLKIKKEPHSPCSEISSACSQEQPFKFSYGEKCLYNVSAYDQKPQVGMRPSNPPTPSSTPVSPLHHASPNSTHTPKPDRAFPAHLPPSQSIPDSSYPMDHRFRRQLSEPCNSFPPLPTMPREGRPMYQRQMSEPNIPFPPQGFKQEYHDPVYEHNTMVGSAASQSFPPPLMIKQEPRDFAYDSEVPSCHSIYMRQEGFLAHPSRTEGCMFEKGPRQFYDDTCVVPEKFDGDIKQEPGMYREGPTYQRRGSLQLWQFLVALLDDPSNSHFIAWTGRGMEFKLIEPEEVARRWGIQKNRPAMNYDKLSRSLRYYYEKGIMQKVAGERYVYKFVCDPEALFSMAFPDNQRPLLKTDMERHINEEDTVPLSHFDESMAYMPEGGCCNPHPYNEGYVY
# Sequence of ELF1 (P32519 whole entry): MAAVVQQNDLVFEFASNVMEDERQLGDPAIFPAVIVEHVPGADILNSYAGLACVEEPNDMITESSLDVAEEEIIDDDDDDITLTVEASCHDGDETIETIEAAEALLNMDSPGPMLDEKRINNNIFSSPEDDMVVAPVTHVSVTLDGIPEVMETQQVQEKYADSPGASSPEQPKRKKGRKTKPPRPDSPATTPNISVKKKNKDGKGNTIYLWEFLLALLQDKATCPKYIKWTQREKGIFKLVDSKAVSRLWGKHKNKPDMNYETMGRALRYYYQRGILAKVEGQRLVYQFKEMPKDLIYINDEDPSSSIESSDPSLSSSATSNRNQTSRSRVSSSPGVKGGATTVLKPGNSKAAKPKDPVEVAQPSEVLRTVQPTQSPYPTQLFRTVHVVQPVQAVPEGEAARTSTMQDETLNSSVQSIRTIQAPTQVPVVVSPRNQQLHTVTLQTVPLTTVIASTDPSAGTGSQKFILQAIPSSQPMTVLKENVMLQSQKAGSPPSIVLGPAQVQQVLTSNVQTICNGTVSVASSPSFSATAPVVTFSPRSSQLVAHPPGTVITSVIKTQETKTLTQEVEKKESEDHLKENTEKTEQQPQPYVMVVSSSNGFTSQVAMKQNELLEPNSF
# Sequence of SPIB (Q01892 whole entry): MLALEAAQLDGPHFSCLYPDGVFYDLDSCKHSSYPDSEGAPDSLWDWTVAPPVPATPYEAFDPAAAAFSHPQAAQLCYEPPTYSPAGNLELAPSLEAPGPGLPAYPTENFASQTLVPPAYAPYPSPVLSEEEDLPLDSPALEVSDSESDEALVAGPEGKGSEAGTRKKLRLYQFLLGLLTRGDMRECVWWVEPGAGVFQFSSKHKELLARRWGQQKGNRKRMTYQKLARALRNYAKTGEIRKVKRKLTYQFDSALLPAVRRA
# Sequence of HSF1 (Q00613 whole entry): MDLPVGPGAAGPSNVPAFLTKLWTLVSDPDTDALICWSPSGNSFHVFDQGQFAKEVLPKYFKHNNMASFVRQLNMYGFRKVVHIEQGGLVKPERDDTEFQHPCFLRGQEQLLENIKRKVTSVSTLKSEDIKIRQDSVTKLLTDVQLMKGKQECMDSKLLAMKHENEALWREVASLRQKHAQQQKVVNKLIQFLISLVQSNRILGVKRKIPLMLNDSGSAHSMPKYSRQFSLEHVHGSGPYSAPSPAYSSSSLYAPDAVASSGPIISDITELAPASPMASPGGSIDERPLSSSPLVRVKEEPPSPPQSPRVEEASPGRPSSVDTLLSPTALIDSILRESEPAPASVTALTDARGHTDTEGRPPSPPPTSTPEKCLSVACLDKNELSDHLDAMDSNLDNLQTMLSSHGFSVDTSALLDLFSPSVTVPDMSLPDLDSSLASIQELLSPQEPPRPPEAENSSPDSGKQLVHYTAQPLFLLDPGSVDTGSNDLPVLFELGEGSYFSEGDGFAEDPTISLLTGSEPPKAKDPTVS
# Sequence of ELF4 (Q99607 whole entry): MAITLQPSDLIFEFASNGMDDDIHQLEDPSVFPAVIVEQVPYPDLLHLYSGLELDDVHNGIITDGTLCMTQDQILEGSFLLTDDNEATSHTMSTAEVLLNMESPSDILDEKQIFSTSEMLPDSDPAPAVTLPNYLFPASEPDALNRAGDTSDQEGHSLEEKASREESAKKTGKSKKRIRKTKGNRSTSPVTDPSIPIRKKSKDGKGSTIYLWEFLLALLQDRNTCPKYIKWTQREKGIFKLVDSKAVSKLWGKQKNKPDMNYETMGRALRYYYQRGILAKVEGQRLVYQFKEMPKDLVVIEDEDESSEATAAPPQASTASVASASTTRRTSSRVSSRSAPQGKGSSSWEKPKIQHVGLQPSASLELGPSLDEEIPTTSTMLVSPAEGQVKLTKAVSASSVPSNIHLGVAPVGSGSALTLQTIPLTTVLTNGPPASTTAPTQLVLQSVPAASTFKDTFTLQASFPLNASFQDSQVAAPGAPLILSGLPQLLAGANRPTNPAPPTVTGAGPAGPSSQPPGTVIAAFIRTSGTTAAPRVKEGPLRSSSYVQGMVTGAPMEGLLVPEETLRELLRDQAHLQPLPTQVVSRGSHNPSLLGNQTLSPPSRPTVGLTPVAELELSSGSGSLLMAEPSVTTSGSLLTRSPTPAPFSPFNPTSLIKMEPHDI
# Sequence of CRX (O43186 whole entry): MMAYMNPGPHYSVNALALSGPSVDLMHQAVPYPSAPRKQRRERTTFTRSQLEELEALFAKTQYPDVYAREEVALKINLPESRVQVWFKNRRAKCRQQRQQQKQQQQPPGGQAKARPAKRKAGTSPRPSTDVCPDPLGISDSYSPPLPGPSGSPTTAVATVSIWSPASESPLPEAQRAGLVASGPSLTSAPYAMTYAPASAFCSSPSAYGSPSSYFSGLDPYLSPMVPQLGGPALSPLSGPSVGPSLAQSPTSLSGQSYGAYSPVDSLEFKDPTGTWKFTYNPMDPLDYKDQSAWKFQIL
# Sequence of ETV5 (P41161 whole entry): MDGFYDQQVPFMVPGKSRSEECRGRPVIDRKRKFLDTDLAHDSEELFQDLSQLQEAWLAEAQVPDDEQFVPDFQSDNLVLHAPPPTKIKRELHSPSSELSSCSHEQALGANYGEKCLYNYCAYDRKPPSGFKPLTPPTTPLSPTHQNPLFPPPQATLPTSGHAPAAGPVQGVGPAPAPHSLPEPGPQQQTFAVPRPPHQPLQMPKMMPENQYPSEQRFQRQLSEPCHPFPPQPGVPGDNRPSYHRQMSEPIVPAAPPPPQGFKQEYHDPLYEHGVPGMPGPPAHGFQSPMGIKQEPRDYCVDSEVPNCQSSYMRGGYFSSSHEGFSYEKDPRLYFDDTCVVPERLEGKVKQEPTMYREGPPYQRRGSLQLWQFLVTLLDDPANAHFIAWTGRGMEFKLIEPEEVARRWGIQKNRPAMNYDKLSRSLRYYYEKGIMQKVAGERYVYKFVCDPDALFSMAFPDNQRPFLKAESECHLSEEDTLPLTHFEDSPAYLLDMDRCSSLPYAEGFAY
sequence,measurement,setting,value
TTGTCC,binding signal,FLI1,"1.47 fold enrichment (6-mer frequency, TF over GST control)"
same,binding signal,ELK1,"1.32 fold enrichment (6-mer frequency, TF over GST control)"
same,binding signal,GABPA,"1.41 fold enrichment (6-mer frequency, TF over GST control)"
same,binding signal,ERG,"1.4 fold enrichment (6-mer frequency, TF over GST control)"
same,binding signal,ELF1,"1.3 fold enrichment (6-mer frequency, TF over GST control)"
same,binding signal,EHF,"1.31 fold enrichment (6-mer frequency, TF over GST control)"
same,binding signal,SPI1,"1.17 fold enrichment (6-mer frequency, TF over GST control)"
same,binding signal,SPIB,"1.34 fold enrichment (6-mer frequency, TF over GST control)"
same,binding signal,ELK3,"1.43 fold enrichment (6-mer frequency, TF over GST control)"
same,binding signal,FEV,"1.34 fold enrichment (6-mer frequency, TF over GST control)"
same,binding signal,ETV5,"1.42 fold enrichment (6-mer frequency, TF over GST control)"
same,binding signal,HSF1,"1.16 fold enrichment (6-mer frequency, TF over GST control)"
same,binding signal,SPIC,"1.3 fold enrichment (6-mer frequency, TF over GST control)"
same,binding signal,ELF4,"1.26 fold enrichment (6-mer frequency, TF over GST control)"
same,binding signal,ELK4,"1.29 fold enrichment (6-mer frequency, TF over GST control)"
same,binding signal,ETV2,"1.56 fold enrichment (6-mer frequency, TF over GST control)"
same,binding signal,ELF3,"1.24 fold enrichment (6-mer frequency, TF over GST control)"
same,binding signal,CRX,"1.16 fold enrichment (6-mer frequency, TF over GST control)"
same,binding signal,ETV1,"1.23 fold enrichment (6-mer frequency, TF over GST control)"
